Among the data in PMC11574364 are binding signal values, retold here.

Holding throughout (assay): protein domain microarray probed with biotinylated miRNA; Domain array: 20 mM Tris-HCl pH 7.4, 200 mM KCl, 0.2 mM EDTA, 0.05% NP40, 2 ug/ul heparin, overnight 4 C. ORF array: PBS pH 7.0 with RNase inhibitor, 100 ng RNA; high values mean tight binding
Holding throughout (details): ssRNA

Experiment [1] has as its target T1, NOVA2(3) (Homo sapiens, UniProt Q9UNW9).
T1 sequence: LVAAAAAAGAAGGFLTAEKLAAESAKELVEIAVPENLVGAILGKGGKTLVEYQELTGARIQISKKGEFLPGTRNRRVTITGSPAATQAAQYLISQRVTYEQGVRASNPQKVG

For experiment [2], the target named is T2, RNPC3(2) (Homo sapiens, UniProt Q96LT9).
T2 sequence: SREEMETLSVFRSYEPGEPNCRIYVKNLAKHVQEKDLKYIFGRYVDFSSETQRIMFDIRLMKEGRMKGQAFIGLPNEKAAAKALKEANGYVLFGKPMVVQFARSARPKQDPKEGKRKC

Experiment [3] deals with RBMXL1 (Homo sapiens, UniProt Q96E39).
The target of experiment [4] is T3, RBM38 (Homo sapiens, UniProt Q9H0Z9).
T3 sequence: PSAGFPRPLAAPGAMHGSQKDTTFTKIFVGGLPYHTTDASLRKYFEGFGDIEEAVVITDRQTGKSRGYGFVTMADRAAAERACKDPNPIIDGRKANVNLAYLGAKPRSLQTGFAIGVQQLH

The target in experiment [5] is IGF2BP2(3-4) (Homo sapiens, UniProt Q9Y6M1).
In experiment [6] the target is STAU1(2) (Homo sapiens, UniProt O95793).
Experiment [7] concerns the target SETD1A (Homo sapiens, UniProt O15047).
Experiment [8] concerns the target IGF2BP1(3-4) (Homo sapiens, UniProt Q9NZI8).
Experiment [9] concerns the target VIGILIN(6-10) (Homo sapiens, UniProt Q00341).
In experiment [10] the target is T4, RBM18 (Homo sapiens, UniProt Q96H35).
T4 sequence: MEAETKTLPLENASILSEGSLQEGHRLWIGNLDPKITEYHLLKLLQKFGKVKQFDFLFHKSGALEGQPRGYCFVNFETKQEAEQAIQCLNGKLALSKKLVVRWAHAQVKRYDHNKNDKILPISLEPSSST

Chain of IGF2BP2(3-4) (Q9Y6M1 410-599): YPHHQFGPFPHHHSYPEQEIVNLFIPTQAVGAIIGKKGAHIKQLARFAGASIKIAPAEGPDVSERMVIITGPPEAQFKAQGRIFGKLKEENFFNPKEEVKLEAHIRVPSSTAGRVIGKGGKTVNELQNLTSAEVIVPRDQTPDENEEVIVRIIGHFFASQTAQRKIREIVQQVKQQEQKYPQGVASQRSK
Chain of RBMXL1 (Q96E39 1-110): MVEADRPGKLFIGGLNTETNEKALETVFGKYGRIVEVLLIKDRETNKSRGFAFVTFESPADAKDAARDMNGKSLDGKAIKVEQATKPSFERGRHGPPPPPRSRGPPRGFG
Chain of STAU1(2) (O95793 164-271): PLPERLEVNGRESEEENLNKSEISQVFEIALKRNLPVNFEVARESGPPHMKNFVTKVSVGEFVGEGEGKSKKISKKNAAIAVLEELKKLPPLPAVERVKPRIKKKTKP
Chain of IGF2BP1(3-4) (Q9NZI8 388-577): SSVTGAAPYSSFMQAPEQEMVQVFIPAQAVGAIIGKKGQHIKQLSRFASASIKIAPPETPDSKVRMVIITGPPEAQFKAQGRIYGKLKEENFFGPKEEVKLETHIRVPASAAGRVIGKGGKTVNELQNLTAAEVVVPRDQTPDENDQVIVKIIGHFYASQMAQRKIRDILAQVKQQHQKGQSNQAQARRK
Chain of SETD1A (O15047 60-200): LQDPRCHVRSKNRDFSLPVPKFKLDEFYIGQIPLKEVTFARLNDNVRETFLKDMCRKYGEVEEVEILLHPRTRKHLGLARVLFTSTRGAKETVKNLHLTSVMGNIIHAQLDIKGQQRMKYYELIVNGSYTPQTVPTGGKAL
Chain of VIGILIN(6-10) (Q00341 495-900): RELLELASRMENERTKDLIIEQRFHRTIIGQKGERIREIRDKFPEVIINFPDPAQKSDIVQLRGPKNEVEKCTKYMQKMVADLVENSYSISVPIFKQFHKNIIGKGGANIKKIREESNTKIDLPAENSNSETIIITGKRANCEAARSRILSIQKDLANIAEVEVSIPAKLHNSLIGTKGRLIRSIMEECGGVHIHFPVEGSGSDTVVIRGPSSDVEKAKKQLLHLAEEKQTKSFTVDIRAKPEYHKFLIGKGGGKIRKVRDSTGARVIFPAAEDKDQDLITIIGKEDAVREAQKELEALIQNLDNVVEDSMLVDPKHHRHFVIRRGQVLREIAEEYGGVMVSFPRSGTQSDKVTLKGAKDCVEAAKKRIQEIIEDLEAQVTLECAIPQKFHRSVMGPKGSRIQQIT

With UGAGGUAGUAGGUUGUGUGGUU, the binding signal stood at 271 ± 8.31 fluorescence intensity in [1]; 301 ± 43.8 fluorescence intensity in experiment [2]; 981 ± 17.4 fluorescence intensity in experiment [3]; 1950 ± 73.9 fluorescence intensity in experiment [4]; 1420 ± 38.2 fluorescence intensity in [5]; 123 ± 31.3 fluorescence intensity in experiment [6]. In addition, the binding signal in [7] is 213 ± 11.9 fluorescence intensity; in experiment [8] it was 1118 ± 5.57 fluorescence intensity; in experiment [9], 498 ± 6.91 fluorescence intensity; in experiment [10], 312 ± 45.3 fluorescence intensity.
With AGAGGUAGUAGGUUGCAUAGUU, the binding signal was found to be 1853 ± 17.2 fluorescence intensity in [1]; 168 ± 44.9 fluorescence intensity in experiment [2]; 1390 ± 47.7 fluorescence intensity in experiment [3]; 2315 ± 13.9 fluorescence intensity in experiment [4]; 1780 ± 95.8 fluorescence intensity in experiment [5]; 52.2 ± 5.35 fluorescence intensity in experiment [6]. The binding signal in [7] worked out at 95.585 ± 0.0212 fluorescence intensity; in [8], 955 ± 10.5 fluorescence intensity; in experiment [9] it was 91.1 ± 6.12 fluorescence intensity; in [10] it was 316 ± 12.6 fluorescence intensity.
Take UGAGGUAGUAGGUUGUAUAGUU: the binding signal in [1] stood at 49.4 ± 3.28 fluorescence intensity; in experiment [2], 32.3 ± 6.65 fluorescence intensity; in experiment [3], 300 ± 36.4 fluorescence intensity; in experiment [4], 631 ± 19.8 fluorescence intensity; in [5], 412 ± 46 fluorescence intensity; in [7], 36 ± 1.17 fluorescence intensity. For the same sequence, the binding signal worked out at 262 ± 8.37 fluorescence intensity in experiment [8], 26.1 ± 2.47 fluorescence intensity in [9] and 110 ± 9.81 fluorescence intensity in [10].
As for UGAGGUAGUAGGUUGUAUGGUU, the binding signal came out at 144 ± 61.5 fluorescence intensity in [1]; 130 ± 69.7 fluorescence intensity in experiment [2]; 805 ± 10.1 fluorescence intensity in [3]; 1540 ± 34.6 fluorescence intensity in experiment [4]; 1720 ± 120 fluorescence intensity in [5]; 78.8 ± 6.29 fluorescence intensity in [6]. In addition, the binding signal in experiment [7] amounted to 99.9 ± 23.9 fluorescence intensity; in [8], 1615 ± 5.45 fluorescence intensity; in experiment [9], 270 ± 12.9 fluorescence intensity; in [10], 291 ± 10.4 fluorescence intensity.
For UAGCUUAUCAGACUGAUGUUGA, the binding signal was 63.2 ± 4.35 fluorescence intensity in experiment [1]; 72.3 ± 78 fluorescence intensity in experiment [2]; 96.9 ± 4.67 fluorescence intensity in experiment [3]; 1790 ± 23.9 fluorescence intensity in experiment [4]; 59.8 ± 2.54 fluorescence intensity in experiment [5]; 23.2 ± 2.69 fluorescence intensity in experiment [7]. Also, the binding signal in [8] is 22 ± 1.81 fluorescence intensity; in [10] it was 72.6 ± 4.62 fluorescence intensity.
As to CAGUGCAAUGAUGAAAGGGCAU, the binding signal in experiment [1] is 508 ± 29.8 fluorescence intensity; in experiment [2], 138 ± 35.8 fluorescence intensity; in experiment [3], 1000 ± 56.8 fluorescence intensity; in [4], 1690 ± 55.6 fluorescence intensity; in [5], 904 ± 85.6 fluorescence intensity; in [6], 23.7 ± 6.78 fluorescence intensity. For the same sequence, the binding signal in experiment [7] came to 64.7 ± 9.41 fluorescence intensity; in [8], 436 ± 8.23 fluorescence intensity; in [9], 43.4 ± 1.94 fluorescence intensity; in experiment [10] it was 248.1 ± 1.58 fluorescence intensity.
